PubChem BioAssay (NCI)
About 83,000 compounds went through this panel and 20% of them were active in at least one assay; those are over-represented in the sample as a whole.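 Interpretation: 100, growth as untreated; towards 0, rising growth inhibition; 0, no net growth; 0 to -100, cell death. Compounds scoring below 10 were considered active.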 A number with no mark means an inactive call. Activity calls are given as the source filed them.

These compounds were tested on OVCAR-5 ovarian (assay: NCI-60 one-dose screen, 48 h (100 = growth as untreated, 0 = no growth, -100 = all killed)). Details: 10 µM unless noted.
`Cn1cnc([N+](=O)[O-])c1N1c2ccncc2Sc2ccncc21` showed a growth of 99.7%. `O=C(Nc1ccccc1F)Nc1ccccc1Cl` showed a growth of 102%. `CCCOC(=O)c1ccc([N+](=O)[O-])o1` gave a growth of 99.5%. For `COc1cc(/C=C/C(=O)c2ccc(Oc3ncnc4ccccc34)cc2)cc(OC)c1OC`, the growth was 88.2%. `COc1ccc(/C=C2\CS(=O)(=O)C/C(=C\c3ccc(OC)cc3)C2=O)cc1` was tested, and the growth was -20.2% (active). `O=C(/C=C/c1ccco1)c1cccc(Nc2nc(Nc3ccccc3)nc(Nc3ccccc3)n2)c1` gave a growth of 83.6%. `Cc1cc(NCCN(C(C)C)C(C)C)nc(/N=C(\N)Nc2ccc(Cl)c(C(F)(F)F)c2)n1` was tested, and the growth was -55.5% (active). `O=S1(=O)N(CCNc2nccc(-c3c(-c4cccc(O)c4)nc4sccn34)n2)CCN1Cc1ccccc1` gave a growth of 113%. In the case of `Clc1ccc(CN2COc3c(ccc4cccnc34)C2)cc1Cl`, the growth is reported as 5.97% (active). In the case of `CCC(C)Nc1ccc(N)cc1` (stereo not given), the growth is reported as 74%. With `CC1(C)N=C(N)N=C(N)N1c1ccc(OCC(=O)Nc2ccccc2)c(Cl)c1` the growth was 49%. Compound `COc1ccc2c(c1)C(=O)/C(=C/c1ccc(OCC(=O)c3ccc(Cl)cc3)cc1)O2` has a growth of 105%. With `Cc1cccc(NC(=O)CCc2ccc(N3C(N)=NC(N)=NC3(C)C)cc2)c1` the growth was 46.7%. In the case of `CCn1c(SC)nnc1-c1cc2c([nH]c3ccccc32)c(-c2cccc(O)c2)n1`, the growth is reported as 48.8%. `CC(=O)N1N=C2N(Cc3ccccc3)C(=O)c3c(sc4c3CCCC4)N2C1c1cn(-c2ccccc2)nc1-c1ccc(Cl)cc1` (stereo not given) was tested, and the growth was 101%. In the case of `COc1ccc2c(c1)C(=O)/C(=C/c1cccc(OCC(=O)c3ccccc3)c1)O2`, the growth is reported as 37.8%. `NC(=S)NNC1CCCCC1` was tested, and the growth was 102%. For `NC(CSC(c1ccccc1)(c1ccccc1)c1ccc(F)cc1)C(=O)O` (stereo not given), the growth was 34.9%. For `CC1=C[S+](c2ccccc2)c2cccc3cc4ccccc4c1c23` (stereo not given), the growth was -32.7% (active). For `Cn1c(I)c(C#C[Si](C)(C)C)c(=O)[nH]c1=O`, the growth was 77.7%. Work on `COc1ccc2c(-c3ccc(F)cc3)c(C#N)c(=NC(C)=O)oc2c1` yielded a growth of 103%. `Cc1cn(C2CC(F)C(CO)O2)c(=O)[nH]c1=O` (stereo not given) gave a growth of 94.4%. Compound `CCCN1C(=O)CSC1=Nc1ccc2cc3ccc(N=C4SCC(=O)N4CCC)cc3nc2c1` has a growth of 89.2%. With `CC(=O)c1cc2c(c(O)c1C)C(=O)C(=O)c1c(O)cccc1-2` the growth was -80.6% (active). For `CC(C)(C)NC(C1=CC(C)(C)c2ccccc2C1=O)c1ccccc1` (stereo not given), the growth was -75% (active). In the case of `CC(=O)N1N=C(CCC(=O)c2nc3ccc([N+](=O)[O-])cc3[nH]2)OC1c1ccc(O)cc1` (stereo not given), the growth is reported as 104%. Work on `C=C1C(=O)O[C@H]2[C@H]1CC/C(C(=O)Nc1ccc(OC)c(C(N)=O)c1O)=C\CC[C@@]1(C)O[C@@H]21` yielded a growth of 75.1%. With `Nc1nc2ccc(CNc3ccc(C(=O)NC(CC(=O)O)C(=O)O)cc3)cc2c(=O)[nH]1` (stereo not given) the growth was 52.2%. Compound `COc1ccc2c(c1)nnc1c3cccnc3[nH]c21` has a growth of 36.1%. For `CC1(C)N=C(N)N=C(N)N1c1ccc(F)c(C(F)(F)F)c1`, the growth was 41.8%. In the case of `O=C1CN(CCN2CC(=O)NC(=O)C2)CC(=O)N1`, the growth is reported as 93.2%. Compound `COc1ccc(/C(Cl)=N/N=C(\Cl)c2cc(OC)c(OC)c(OC)c2)cc1OC(C)=O` has a growth of 107%. For `CC1(C)N=C(N)N=C(N)N1c1cccc(CCCCc2ccccc2)c1`, the growth was 38.5%. Compound `CC(=O)c1ccc2c(c1)C1C=CCC1[C@H](c1cc3c(cc1Br)OCO3)N2` (stereo not given in full) has a growth of 34.7%. `Clc1ccc2c(c1)nnn1c3ncccc3c(Br)c21` showed a growth of 101%.
